# The list is not random: actives were taken first. Their share in the collection is about 2.4%.
# D2 ag-1: activates the human D2 dopamine receptor; P14416; HEK293 T-REx D2 cells, calcium flux agonist mode; activation, % at 2 µM; 0.53% of 340,000 active;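 active = activation over 3 SD above normal in the single-dose calcium agonist read, cut at about 30% in these data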
# Target sequence (P14416 whole entry, looked up): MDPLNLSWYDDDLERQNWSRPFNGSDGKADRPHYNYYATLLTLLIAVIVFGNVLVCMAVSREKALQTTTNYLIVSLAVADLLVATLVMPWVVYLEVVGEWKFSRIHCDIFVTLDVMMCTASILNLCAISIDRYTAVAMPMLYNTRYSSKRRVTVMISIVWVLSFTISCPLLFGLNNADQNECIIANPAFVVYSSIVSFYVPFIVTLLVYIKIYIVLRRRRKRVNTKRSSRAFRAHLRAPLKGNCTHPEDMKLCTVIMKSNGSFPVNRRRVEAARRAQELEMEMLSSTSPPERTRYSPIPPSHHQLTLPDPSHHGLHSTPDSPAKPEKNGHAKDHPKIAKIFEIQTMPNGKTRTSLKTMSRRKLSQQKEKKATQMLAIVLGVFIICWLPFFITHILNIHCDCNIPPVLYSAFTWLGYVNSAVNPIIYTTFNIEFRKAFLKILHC
#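 Agonism scored from kinetic calcium signal (1 read/sec, 180 s) following compound pin transfer, after a 10 s baseline. Cells: HEK293 Trex line expressing inducible D2 receptor coupled to calcium, dye-loaded after overnight culture at 30 C.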
# D2 PAM-1: D2 dopamine receptor (human) potentiation; HEK293 T-REx D2, calcium flux, EC20 dopamine potentiation; potentiation, % at 10 µM; 0.34% of 340,000 active;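 active = potentiation over 3 SD above the plate norm, cut at about 30% in these data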
#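 Potentiation of an EC20 dopamine calcium response measured kinetically over 180 s, after a preceding 180 s compound-only read flagging agonists. Cells: inducible Hek293 Trex D2 line, 4000/well, cultured overnight at 30 C before dye loading.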
# D2 antag: D2 dopamine receptor (human) antagonism. P14416. HEK293 TREx D2 cells, calcium flux, dopamine EC80. inhibition, % at 10 µM. 2% of 340,000 active. AID 485344; in the data active = inhibition above about 30%; inactive = below that, where a call was filed
#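 Antagonism is scored as inhibition of an EC80 dopamine-evoked calcium signal in a force-coupled, tetracycline-inducible HEK293 T-REx D2 line, with compound present 180 s before agonist.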
# D2 PAM-2: potentiates the human D2 dopamine receptor allosterically | AID 624464 | potentiation, % (no concentration beside the values) | DiscoveRx D2 beta-arrestin cells, luminescence, 90 min; 100% = 57 uM dopamine signal | 0.23% of 360,000 active | P14416; in the data active = potentiation above about 50%
#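 PathHunter beta-arrestin assay in DiscoveRx D2 cells. Compounds were added with an EC20 of dopamine (50 nM final) for 90 min at 37 deg C. Luminescence was read 1 h after detection reagent, with 57 uM dopamine as the EC100 control.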
# D2 ag-2: activates the human D2 dopamine receptor | P14416 | DiscoveRx PathHunter D2 beta-arrestin, luminescence, 90 min; 100% = 57 uM dopamine signal | activation, % (no concentration beside the values) | 0.084% of 360,000 active | AID 624465; in the data active = activation above about 40%
#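 Agonist mode: compounds alone added to overnight-plated D2 PathHunter cells for 90 min at 37 C, with 57 uM final dopamine (EC100) defining full response. Beta-arrestin recruitment detected by chemiluminescent reagent, read after 1 h at ambient temperature.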
# Hits are given with their value; 0 = inactive; - = no result shown.
SMILES,D2 ag-1,D2 PAM-1,D2 antag,D2 PAM-2,D2 ag-2
CC(C)NC(=O)C1CCC(Cn2c(=O)c3sccc3n(CC(=O)N3CCCC3)c2=O)CC1 (stereo not given),0,0,-,-,-
O=C(CSc1ncc(-c2ccccc2)nn1)NCc1ccco1,0,0,0,0,0
COc1ccc(S(=O)(=O)c2cn(CC(=O)Nc3cc(C)ccc3C)c3ccccc3c2=O)cc1,0,0,-,-,-
N#CCCSc1ncnc2c1oc1ccccc12,0,0,36.2,0,0
CCOC(=O)c1ccc(NC(=O)Cn2nc(C)c3nn(-c4ccc(Cl)cc4)c(C)c3c2=O)cc1,-,0,-,-,-
COc1cc(C2Nc3cccc4cccc(c34)N2)ccc1O,0,0,0,0,0
O=C(NNC(=O)C1CCN(S(=O)(=O)c2cccc(C(F)(F)F)c2)CC1)C1CC1,0,0,0,0,0
COc1ccc(-n2c(=S)[nH]c3c(sc(=S)n3-c3ccccc3)c2=O)c(OC)c1,0,37,0,0,0
CC1CCCCN1C(=O)/C=C/c1ccccc1[N+](=O)[O-] (stereo not given),0,0,30,0,0
CCOC(=O)N1CCC(N(CCOC)C(=O)Nc2ccc(Cl)cc2)CC1,0,0,0,0,0
O=S(=O)(c1ccc(Cl)cc1)N1CCN(c2ncccn2)CC1,0,0,0,0,0
O=C(Nc1ccccc1)c1cc(-n2cnnc2)ccc1Cl,-,-,-,0,0
COc1cccc(C2CC(c3ccc(Cl)cc3)n3nc(N)nc3N2)c1 (stereo not given),0,0,57,0,0
CCOc1cc(CN2CCCCCC2)ccc1OC,0,0,0,0,0
Fc1ccc(-n2cc(CNCCc3ccccn3)c(-c3ccccc3Cl)n2)cc1,0,0,79.0,0,0
Cc1ccc(S(=O)(=O)/N=C2\C=C(NS(=O)(=O)c3ccccc3)C(=O)c3ccccc32)cc1,-,-,-,0,0
O=C(C1CCN(Cc2cccs2)CC1)N1CCN(Cc2ccc3c(c2)OCO3)CC1,0,-,0,0,0
COc1ccc(-c2cc(=O)oc3c4c(ccc23)OCN(Cc2cccc(OC)c2)C4)cc1,0,0,-,-,-
CCCNC(=O)C(Cc1cccc(Cl)c1)NC(=O)c1ccc(C#N)cc1 (stereo not given),0,0,0,0,0
CC(=O)c1cccc(NS(=O)(=O)c2ccc(N/C=C\C(=O)c3ccc(C)cc3)cc2)c1,0,0,0,64,0
CC(=O)N(Cc1c(C#N)c2ccccc2n1C)c1ccccc1,0,0,0,0,0
Cc1ccc(SCCNS(C)(=O)=O)cc1,0,36,0,0,0
Cc1ccc2c(c1)cc1c(=O)n(CC(=O)NC3CCCCC3)nc(C)n12,0,0,-,-,-
COc1ccc(S(=O)(=O)N2CCN(C(=O)c3oc4ccccc4c3C)CC2)cc1,0,0,0,0,0
CC1CCN(CCCCOc2ccccc2-c2ccccc2)CC1,0,0,84,0,0
SMILES,D2 ag-1,D2 PAM-1,D2 antag,D2 PAM-2,D2 ag-2
CCOc1ccc(NC(=O)c2sccc2-n2cccc2)cc1,0,64.5,0,0,0
CCC(C)c1ccccc1NC(=O)COC(=O)c1ccc2[nH]c3c(c2c1)CCCC3 (stereo not given),0,0,70.5,0,0
COc1ccc(C(=O)NCc2ccco2)cc1S(=O)(=O)N1CCOCC1,0,0,0,0,0
O=C1OCC2=C1C(c1cccc(Cl)c1)CC(=O)N2c1ccc(C(F)(F)F)cc1 (stereo not given),0,0,-,-,-
O=C(CN1CCN(Cc2ccccc2F)C1=O)NC1CCCC1,0,0,40,0,0
Cc1cccc2cc(CN(CC3CCCO3)C(=O)NC3CCCCC3)c(=O)[nH]c12 (stereo not given),0,0,0,0,0
Cc1ccccc1C(=O)Nc1c(C)nc2ccccn2c1=O,0,0,-,-,-
O=C1c2cccnc2C(Nc2ccc(S(=O)(=O)N3CCCCC3)cc2)N1Cc1ccccc1 (stereo not given),0,33,0,0,0
CC(C)CCn1c(CN2CCN(c3cccc(Cl)c3)CC2)nc2c1c(=O)n(C)c(=O)n2C,0,0,47,0,0
O=c1[nH]c(NNC(=S)NC2CCCCC2)nc2c1C1(CCCC1)Cc1ccccc1-2,0,0,38,0,0
Cc1ccc(CCNC(=O)c2cc3c(-c4ccccc4F)nn(C)c3s2)cc1,0,0,-,-,-
Cn1ccnc1SCC(=O)Nc1ccc(Cl)cn1,0,0,31,0,0
CCc1nnc(NC(=O)CSc2nccn2Cc2ccc(F)cc2)s1,0,0,-,-,-
COc1ccc(NC(=O)c2cc(-c3ccco3)on2)cc1,0,0,0,0,0
CN1CCc2nc(SCCOc3ccccc3)c(C#N)cc2C1,0,-,31,0,0
COc1ccc(NC(=O)c2cc(S(=O)(=O)N3CCCC3)cn2C)cc1Cl,0,0,38,0,0
Cc1ccc(NC2=NCC(=O)N2c2ccc3c(c2)OCCO3)c(C)c1,0,31,0,0,0
Cc1[nH]n2c(=O)c3c(nc2c1-c1ccccc1)CCC3,0,0,35.9,0,0
CS(=O)(=O)N(Cc1ccccc1)c1ccc(C(=O)NCC2CCCO2)cc1 (stereo not given),0,0,32.8,0,0
O=C(CCCN1CCOCC1)c1ccc2c(c1)OCCO2,0,0,0,0,0
COC(=O)C1(C(F)(F)F)N=C(C(F)(F)F)Nc2ccc(Cl)cc21 (stereo not given),-,-,-,0,0
Cc1ccc(C)c(S(=O)(=O)N2CCN(c3ncccn3)CC2)c1,-,0,-,0,0
Cc1ccc(CNC(=O)c2ccc([N+](=O)[O-])o2)cc1,0,0,0,56,0
C=CCNc1nc(N2CCCCC2)c(C#N)c2c1CN(Cc1ccccc1)CC2,0,0,72,0,0
CN(C(=O)CC(=O)Nc1ccc2nc3n(c(=O)c2c1)CCCCC3)c1ccccc1F,0,0,-,-,-
SMILES,D2 ag-1,D2 PAM-1,D2 antag,D2 PAM-2,D2 ag-2
CCc1ccc(NC(=S)NC2CCN(Cc3ccccc3)CC2)cc1,0,0,98,0,0
COc1ccccc1N1CCN(CCCCOc2c(OC)cccc2OC)CC1,0,0,78,0,0
O=C(CN1CCCN(Cc2ccc(F)cc2Cl)C1=O)NC1CCCCCCC1,0,0,0,0,0
O=C1CC(c2ccco2)CC(O)=C1C=NCCN1CCN(C2CC(=O)N(c3ccccc3)C2=O)CC1 (stereo not given),0,47,0,0,0
CC1(C)Cc2c(sc3c2C(=O)N(c2ccccc2)C2=NCCN23)CS1,0,46,0,0,0
O=C(CNS(=O)(=O)c1ccccc1)OCC(=O)c1cccc([N+](=O)[O-])c1,0,0,0,0,0
Cc1ccc(SC[C@H](c2ccccc2)N2CCN(C)CCC2=O)cc1,0,0,38,0,0
CC(=O)NCC(=O)N(Cc1ccco1)C1(C(=O)NC2CCCCC2)CCCCC1,0,0,73,0,0
COc1ccc(O)c(CN2CCCC(N3CCN(c4ccccc4OC)CC3)C2)c1 (stereo not given),0,0,0,0,0
CCOC(=O)C1CCCN(C/C=C/c2ccccc2)C1 (stereo not given),0,0,30.5,0,0
CC(=O)OCCn1c2nc(=O)[nH]c(=O)c-2nc2cc(C)c(C)cc21,112,0,0,0,0
O=C(NCCc1ccccc1)C1COc2ccccc2O1 (stereo not given),0,0,0,0,0
COc1cccc(S(=O)(=O)Nc2cccc(C(=O)N3CCCC3)c2)c1,0,0,0,0,0
C=CCOc1ccc(C=Nc2ccc(OC)cc2)c(O)c1,0,47.5,0,0,0

# Source: PubChem
